The test system of assay [1] is Human papillomavirus type 1a protein E7 (residues 44-93). In words: small molecules binding HPV E7 44-93 – biochemical, small-molecule microarray, residues 44-93, 635 nm fluorescence, primary screen (AID 1108).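 Also: E7 fragment applied at 1 µg/mL in TBST for 1 h at 4 C; score combines spot fluorescence with its signal to noise ratio.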 Conditions: fluorescence 635 nm, higher = more signal.
The nature of assay [2]: hepatitis C replication reporter changes, two-sided – Huh7 cells, luciferase reporter, HCV replication inhibitor project, primary screen (AID 1109).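 Also: huh7 hepatoma cells harbouring a luciferase neomycin HCV replicon reporter; luciferase luminescence as measure of HCV replicon replication; test concentration not given here.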 As to conditions: Huh7 HCV replicon luciferase reporter, 48 h; higher = more signal. Background: A reporter such as luciferase makes a cellular process visible.
For assay [3], the target named is Left-right determination factor 2 (Homo sapiens) (UniProt O00292). Put plainly: small molecules binding LEFTY2 protein – biochemical, small-molecule microarray, 635 nm fluorescence scan, primary screen (AID 1110). Conditions: higher = more signal.
The target of assay [4] is Calmodulin-1 (Homo sapiens) (UniProt P0DP23). Put plainly: small molecules binding calmodulin-1 with EGTA – biochemical, small-molecule microarray, Cy5-labelled CALM1, profiling panel (AID 1111).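 Also: labelled calmodulin applied in Tris saline Tween buffer holding calcium plus EGTA and DTT.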 As to conditions: Cy5-CALM1 binding fluorescence, higher = more signal.
For assay [5] the target is unchanged. In words: small molecules binding Ca-loaded calmodulin-1 – biochemical, small-molecule microarray, Cy5-labelled CALM1, plus calcium, artefact control for SMM control-protein annotation, profiling panel (AID 1112).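 Also: score merges spot fluorescence with signal to noise from triplicate slides.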 Conditions: Cy5-CALM1 binding fluorescence, higher = more signal.
Assay [6] in a line: probe aWnt5a binding to arrayed compounds – biochemical, biotinylated probe, 635/667 nm fluorescence, primary screen (AID 1113).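 Also: score merges 667 nm fluorescence intensity with signal-to-noise per printed feature.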 As to conditions: small-molecule microarray, higher = more signal.
Assay [7] can be described thus: probe aShh binding to arrayed compounds – biochemical, biotinylated probe, 635/667 nm fluorescence, primary screen (AID 1114).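 Also: probe is biotin-labelled aShh protein from a stem cell growth factor screen; measures binding of labelled protein to compounds printed on the slide; score merges feature fluorescence at 667 nm with signal-to-noise.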 As to conditions: small-molecule microarray, higher = more signal.
The nature of assay [8]: probe aNog binding to arrayed compounds – biochemical, biotinylated probe, 635/667 nm fluorescence, primary screen (AID 1115).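 Also: probe is biotinylated aNog protein used at 0.15 µg/mL for 1 h at 4 C; z-score combines 667 nm fluorescence of each spot with its signal to noise.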 As to conditions: small-molecule microarray, higher = more signal.
Assay [9] addresses Torsin-1A-interacting protein 1 (Homo sapiens) (UniProt Q5JTV8). In words: compound microarray binding of lysate hLAP1 – cell lysate, small-molecule microarray, COS7 lysate, 635/667 nm fluorescence, primary screen (AID 1116). As to conditions: 635 nm fluorescence, higher = more signal.
Assay [10] addresses Alpha-bungarotoxin (Bungarus multicinctus) (UniProt P60615). In words: compounds binding labelled alpha-BTX control protein – biochemical, small-molecule microarray, Alexa647 label, 635/667 nm fluorescence, artefact control for SMM control protein annotation, profiling panel (AID 1117). Conditions: alpha-BTX-A647 binding fluorescence, higher = more signal.

Sequence of Torsin-1A-interacting protein 1 (Homo sapiens) (Q5JTV8 whole entry, looked up): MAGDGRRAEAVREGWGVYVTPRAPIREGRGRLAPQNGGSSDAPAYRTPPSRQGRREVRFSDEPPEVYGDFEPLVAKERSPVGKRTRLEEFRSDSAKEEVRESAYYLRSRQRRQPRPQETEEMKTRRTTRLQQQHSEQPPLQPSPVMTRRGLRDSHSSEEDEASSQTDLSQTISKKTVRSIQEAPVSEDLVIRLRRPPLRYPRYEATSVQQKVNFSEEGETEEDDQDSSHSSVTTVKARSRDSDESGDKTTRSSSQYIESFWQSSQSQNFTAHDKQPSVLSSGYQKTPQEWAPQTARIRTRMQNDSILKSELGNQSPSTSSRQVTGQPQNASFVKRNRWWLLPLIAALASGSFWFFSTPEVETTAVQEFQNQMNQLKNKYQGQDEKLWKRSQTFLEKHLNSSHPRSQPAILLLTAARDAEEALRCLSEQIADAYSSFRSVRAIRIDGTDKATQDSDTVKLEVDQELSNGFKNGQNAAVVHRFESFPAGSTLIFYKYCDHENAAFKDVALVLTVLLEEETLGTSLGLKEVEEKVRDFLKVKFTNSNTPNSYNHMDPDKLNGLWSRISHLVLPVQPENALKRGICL
Sequence of Alpha-bungarotoxin (Bungarus multicinctus) (P60615 whole entry, looked up): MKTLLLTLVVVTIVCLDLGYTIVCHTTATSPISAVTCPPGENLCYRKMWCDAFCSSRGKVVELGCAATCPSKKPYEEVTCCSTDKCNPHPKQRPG
Sequence of Left-right determination factor 2 (Homo sapiens) (O00292 whole entry, looked up): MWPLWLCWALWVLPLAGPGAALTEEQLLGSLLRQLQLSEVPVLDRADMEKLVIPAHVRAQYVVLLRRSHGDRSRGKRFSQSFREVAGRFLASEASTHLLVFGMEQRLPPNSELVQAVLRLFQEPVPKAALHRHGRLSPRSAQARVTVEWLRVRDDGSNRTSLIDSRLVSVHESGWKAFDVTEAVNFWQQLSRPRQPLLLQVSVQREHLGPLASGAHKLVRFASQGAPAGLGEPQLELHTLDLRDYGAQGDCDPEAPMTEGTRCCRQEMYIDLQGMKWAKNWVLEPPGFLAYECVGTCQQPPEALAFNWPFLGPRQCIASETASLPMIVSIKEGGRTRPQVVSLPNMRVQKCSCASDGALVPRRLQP

For the compound `CC(C)C[C@@H]1NC(=O)C([C@@H](C)OCc2ccccc2)NC(=O)[C@@]23C(=O)N[C@@H](Cc4ccccc4)C2[C@H](C)[C@@]2(C)O[C@H]2C3/C=C/CC/C=C/CNC1=O` (stereo not given in full), the composite z-score was 1.12 in assay [1]; 0.458 in [3]; -0.407 in assay [4]; -0.543 in assay [5]; -0.15 in assay [6]; -0.0064 in [7]. Also, the composite z-score in assay [8] was -0.24; in assay [9] it was 0.0641; in assay [10], -0.0687. Also, the z-score in [2] is -2.63.
Turning to `[N-]=[N+]=NCc1ccccc1C[C@]1(C(=O)N2CCCCC2)N=C(c2ccc(OCCCO)cc2)O[C@H]1c1ccccc1`, the composite z-score was 0.809 in [1]; -1.05 in assay [3]; 0.816 in assay [4]; 0.407 in assay [5]; 0.105 in assay [6]; 0.134 in assay [7]. In addition, the composite z-score in assay [8] is 0.437; in [9] it was 1.11; in assay [10], -0.049. Moreover, in assay [2], the z-score was -3.2.
As for `COCCOC(=O)N1C(=O)[C@@]2(c3cc(C#CCCO)ccc31)[C@H](C(=O)N1CCN(c3ncccn3)CC1)[C@H]1C(=O)O[C@H](c3ccccc3)[C@H](c3ccccc3)N1[C@@H]2c1ccc(O)cc1`, the composite z-score in [1] was 0.228; in assay [3], 0.0272; in [4] it was -0.444; in [5], -0.559; in [6] it was -0.0179; in assay [7], 0.0074. For the same compound, the composite z-score in assay [8] was 1.01; in [9], 0.894; in assay [10] it was 1.85. The compound further showed a z-score in assay [2] of -1.65.
Take `Cc1ccc(F)cc1S(=O)(=O)N[C@@H]1CCN(Cc2ccc3[nH]ccc3c2)C1`: the composite z-score is 0.935 in assay [1]; 0.292 in assay [3]; -0.46 in assay [4]; -0.754 in assay [5]; -0.12 in assay [6]; -0.0709 in assay [7]. In addition, the results for the composite z-score in [8], in [9] and in [10] were -0.295, 0.144 and 0.431, respectively. In assay [2], the z-score was -4.03.
As for `CN1C=C(C(=O)OCCS(C)(=O)=O)C(C(=O)OCCS(C)(=O)=O)=CC(CCCO)=CC1c1ccc(CN2CCCC2)cc1` (stereo not given), the composite z-score is 1.45 in assay [1]; 0.595 in assay [3]; 0.693 in [4]; -0.551 in [5]; -0.0087 in assay [6]; 0.261 in assay [7]. In addition, the composite z-score in assay [8] turned out to be 0.827; in assay [9], 0.51; in assay [10] it was 0.745. The z-score in assay [2] is -1.36.
In the case of `Cc1c(-c2ccc(-c3ccc(Cl)c(Cl)c3)o2)nc(-c2ccccc2)c2c1CO[Si]2(C(C)C)C(C)C`, the composite z-score was 0.296 in assay [1]; -0.487 in assay [3]; -0.179 in assay [4]; -0.0727 in assay [5]; -0.113 in [6]; 0.0326 in [7]. In addition, the results for the composite z-score in [8], in assay [9] and in assay [10] were -0.103, 0.125 and -0.0982, respectively. In addition, the z-score in [2] was -0.403.
In the case of `Cc1c(NC(=O)/C(C#N)=C/c2ccc(Cl)cc2)c(=O)n(-c2ccccc2)n1C`, the composite z-score in assay [1] was -0.648; in assay [3], 0.119; in assay [4], 1.14; in assay [5], 0.629; in assay [6] it was -0.0869; in [7], -0.0503. Also, the figures for the composite z-score in [8], in assay [9] and in assay [10] were 0.486, 1.58 and 0.766, respectively. In addition, the z-score in [2] is -0.871.
As for `COCCOC(=O)N1C(=O)[C@@]2(c3cc(C#Cc4ccc(OC)cc4)ccc31)[C@H](c1ccc(OCCO)cc1)N1[C@H](c3ccccc3)[C@H](c3ccccc3)OC(=O)[C@H]1[C@@H]2C(=O)N1CCCCCCC1`, the composite z-score worked out at 1.35 in [1]; 0.954 in [3]; 2.27 in assay [4]; 1.21 in [5]; 0.777 in [6]; 2.23 in assay [7]. The composite z-score in [8] was found to be 3.67; in [9], 3.66; in assay [10], 1.99. This compound also had a z-score in assay [2] of -0.891.
As to `[N-]=[N+]=NCc1ccccc1C[C@]1(C(=O)O)COC(c2ccc(OCCCO)cc2)=N1`, the composite z-score in assay [1] is -0.523; in assay [3], -1.47; in assay [4], 0.0347; in [5], 1.01; in assay [6], -0.15; in [7], -0.341. Further, the composite z-score in assay [8] was -0.277; in [9], -1.24; in assay [10], -0.711. Besides, the z-score in assay [2] is -0.35.
On to `NCCCC[C@@H]1NC(=O)[C@H]2C[C@@H](C(=O)NCc3ccc(F)cc3)[C@@H](c3ccc(O)cc3)N2C1=O`, for which the composite z-score is 1.18 in [1]; 0.567 in [3]; 1.17 in [4]; 0.428 in assay [5]; -0.0161 in assay [6]; 0.452 in assay [7]. Besides, the composite z-score in assay [8] was -0.171; in assay [9], 2.33; in assay [10] it was 1.26. This compound showed a z-score in assay [2] of -0.0038.
As to `CN(C)C(=O)[C@]1(Cc2ccccc2CN=[N+]=[N-])N=C(c2ccc(OCCCO)cc2)O[C@@H]1c1ccccc1N=[N+]=[N-]`, the composite z-score was 1.44 in assay [1]; -0.472 in assay [3]; 1.71 in assay [4]; 0.422 in assay [5]; -0.0161 in assay [6]; 0.0639 in assay [7]. In addition, the composite z-score in assay [8] is 0.526; in assay [9], 0.609; in assay [10] it was 1.14. The compound further yielded a z-score in [2] of -1.6.
Take `C=C(CC1([C@@H](NP(=O)(c2ccccc2)c2ccccc2)[C@H]2C[C@@H]2CCN(C(=O)OCC)S(=O)(=O)c2ccc(C)cc2)CC1)c1ccccc1`: the composite z-score is 1.39 in [1]; -0.763 in [3]; 1.88 in [4]; 1.07 in [5]; 0.0267 in assay [6]; 0.935 in [7]. Further, the composite z-score in assay [8] is 1.06; in [9], 0.379; in assay [10], 0.749. For the same compound, the z-score in [2] is -2.09.
As for `CO[C@H]1O[C@H](CO)[C@@H](OC(=O)Nc2ccc(C(F)(F)F)cc2)[C@H](OC(=O)Nc2ccccc2-c2ccccc2)[C@@H]1OC(=O)Nc1ccccc1-c1ccccc1`, the composite z-score worked out at 1.3 in [1]; 0.523 in assay [3]; 2.2 in [4]; 0.383 in assay [5]; 0.0181 in [6]; 0.199 in [7]. For the same compound, the composite z-score in assay [8] worked out at 0.977; in assay [9] it was 1.47; in assay [10], 2.18. The compound further displayed a z-score in assay [2] of -2.79.
On to `[N-]=[N+]=NCc1ccccc1[C@@H]1OC(c2ccc(OCCCO)cc2)=N[C@]1(Cc1ccccc1)C(=O)NCc1ccccc1`, for which the composite z-score in assay [1] turned out to be 1.28; in assay [3], 0.0086; in assay [4], 1.87; in assay [5], 0.237; in assay [6], 0.0495; in [7] it was 0.0181. Besides, the values for the composite z-score in [8], in assay [9] and in [10] were -0.489, 1.12 and 0.688, respectively. Further, the z-score in [2] is -2.34.
Take `O=C1O[C@@H](c2ccccc2)[C@@H](c2ccccc2)N2[C@@H](c3ccc(O)cc3)[C@]3(C(=O)Nc4ccc(C#CC5=CCCCC5)cc43)[C@@H](C(=O)N3CCCCCCC3)[C@H]12`: the composite z-score was found to be 1.38 in [1]; 0.455 in assay [3]; 1.61 in [4]; 0.485 in [5]; 0.654 in assay [6]; 2.04 in assay [7]. Besides, the composite z-score in [8] was 2.52; in assay [9] it was 3.16; in assay [10], 2.25. Besides, the z-score in assay [2] was -1.46.

The values above are taken from PubChem BioAssay.
